Inconclusive results are not listed. Calls of active or inactive are those of the source. Calls come from the whole dose curve; as a rule, active = well fitted cell-killing curve with a large enough effect; inconclusive = small, poorly fitted or top-dose-only effect; inactive = flat fitted curve, though single readings scatter.
Columns and labels:
[1] = Cell Viability - LYMP2-025 (AID 976); note: series mostly up to about 92 µM
Procedure, shortened: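 Human lymphoblastoid LYMP2-025 cells, 2500/well, exposed 24 h at 37 C in complete medium in 1536-well qHTS. Viability as cellular ATP by CellTiter-Glo luminescence; AC50 from Hill fits of concentration-response data.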

[2] = Cell Viability - LYMP2-002 (AID 977);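 note: series mostly up to about 92 µM; compound exposure lasted 24 h at 37 °C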
Procedure, shortened: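 Human lymphoblastoid LYMP2-002 cells, 2500 per well, exposed to compounds for 24 h at 37 C in complete medium; viability read as intracellular ATP by CellTiter-Glo luminescence, AC50 from Hill fits.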

[3] = Cell Viability - LYMP2-006 (AID 978); note: series mostly up to about 92 µM; nearly all actives have a fitted effect of over 60% in size
Procedure, shortened: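 In this cytotoxicity screen, the human lymphoblastoid line grew in complete medium with test compounds for 24 hr at 37 C. Cellular ATP served as the viability signal.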

[4] = Cell Viability - LYMP2-007 (AID 979);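 note: cells exposed to compound for 24 h before reading; nearly all actives have a fitted effect of over 60% in size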
Procedure, shortened: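 Human lymphoblastoid LYMP2-007 cells (2500/well) preincubated 5 h at 37 C, then treated 24 h at 37 C in complete medium. Viability by CellTiter-Glo ATP luminescence after 30 min at room temperature; AC50 from Hill fits.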

[5] = Cell Viability - LYMP2-008 (AID 980); note: nearly all actives have a fitted effect of over 60% in size
Procedure, shortened: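 LYMP2-008 lymphoblastoid cells (2500/well) plated 5 h, then treated 24 h at 37 C in complete medium. Viability read as intracellular ATP by CellTiter-Glo luminescence after 30 min at room temperature; AC50 from Hill fits.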

[6] = Cell Viability - LYMP2-010 (AID 981); note: nearly all actives have a fitted effect of over 55% in size
Procedure, shortened: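 Human lymphoblastoid LYMP2-010 cells (2500/well) treated 24 h at 37 C in complete medium; viability read as intracellular ATP by CellTiter-Glo luminescence. AC50 from Hill fits of concentration-response data; tetraoctylammonium bromide positive control.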

[7] = Cell Viability - LYMP2-012 (AID 982);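 note: cellular ATP by luciferase luminescence where a drop means cytotoxicity; cells exposed to compound for one day before reading; nearly all actives have a fitted effect of over 55% in size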
[8] = Cell Viability - LYMP2-014 (AID 983); note: series mostly up to about 92 µM; nearly all actives have a fitted effect of over 50% in size
Procedure, shortened: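 LYMP2-014 human lymphoblastoid cells, 2500/well, treated 24 h at 37 C in complete medium; viability by CellTiter-Glo ATP luminescence after 30 min at room temperature. AC50 from Hill fits of qHTS concentration-response; tetraoctylammonium bromide positive control.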

[9] = Cell Viability - LYMP2-016 (AID 984); note: nearly all actives have a fitted effect of over 55% in size
Procedure, shortened: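 Concentration-dependent ATP depletion measured in LYMP2-016 lymphoblastoid cells, 24 h, 37 C; luciferase-based luminescent detection; Hill-equation AC50.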

[10] = Cell Viability - LYMP2-018 (AID 985);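 note: compound exposure lasted 24 hr at 37 °C; nearly all actives have a fitted effect of over 50% in size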
Procedure, shortened: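 Human lymphoblastoid LYMP2-018 cells, 2500/well, settled 5 hr at 37 C then exposed to compound 24 hr at 37 C; intracellular ATP measured by CellTiter-Glo luminescence. AC50 from Hill-equation concentration-response fits.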

Measured: Potency

CC(=O)CC(C)C
inactive: [1] | [2] | [3] | [4] | [5] | [6] | [7] | [8] | [9] | [10]

CC(C)C(C)C
inactive: [1] | [2] | [3] | [4] | [5] | [6] | [7] | [8] | [9] | [10]

CCOC(C)(C)C
inactive: [1] | [2] | [3] | [4] | [5] | [6] | [7] | [8] | [9] | [10]

O=C1OC(=O)c2c(Br)c(Br)c(Br)c(Br)c21
inactive: [1] | [2] | [3] | [4] | [5] | [6] | [7] | [8] | [9] | [10]

C=CCCCC
inactive: [1] | [2] | [3] | [4] | [5] | [6] | [7] | [8] | [9] | [10]
